“And” between values parts separate entries of the source, which are not always exact repeats. Identical values can stand only once. Out of some 5,500 compounds screened, about 2,000 (36%) were called active. Inconclusive results (about 18%) are left out. Cut-off read from the data, not from the text of the source: active = normalized growth mostly below about 0.91 (no sharp cut-off); inconclusive = no clear call, values can overlap the other calls; inactive = mostly above about 0.92. This is one part of the list.
Test: chemical genetic growth profiling, strain panel (AID 1159580);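 note: tested at 20 µM; growth read once vehicle control cultures reached saturation at 30 °C; 1 = growth at the plate median or of vehicle wells; lower values mean less growth of the strain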
Conditions: S. cerevisiae deletion strains, growth OD

Measured: normalized growth

COc1ccc(-c2oc3c(CC=C(C)C)c(O[C@@H]4O[C@H](CO)[C@@H](O)[C@H](O)[C@H]4O)cc(O)c3c(=O)c2O[C@@H]2O[C@@H](C)[C@H](O)[C@@H](O)[C@H]2O)cc1
active: locus YBR021W, strain FUR4, stronger effect = lower value 1.19 [resistant]
inactive: locus YAL013W, strain DEP1, stronger effect = lower value 1.04 | locus YAL021C, strain ccr4, stronger effect = lower value 1.05 | locus YAL026C, strain drs2, stronger effect = lower value 1.05 | locus YAL030W, strain snc1, stronger effect = lower value 1.04 | locus YBL061C, strain skt5, stronger effect = lower value 1.03 | locus YBR009C, strain hhf1, stronger effect = lower value 1.03 | locus YBR023C, strain chs3, stronger effect = lower value 1.02 | locus YBR171W, strain sec66, stronger effect = lower value 1.06 | locus YBR229C, strain ROT2, stronger effect = lower value 1 | locus YBR231C, strain swc5, stronger effect = lower value 1.03 | locus YBR279W, strain paf1, stronger effect = lower value 1.03 | locus YCL011C, strain gbp2, stronger effect = lower value 1.03 | locus YCL016C, strain dcc1, stronger effect = lower value 1 | locus YCL029C, strain bik1, stronger effect = lower value 0.976 | locus YCL061C, strain MRC1, stronger effect = lower value 1.04 | locus YCL069W, strain vba3, stronger effect = lower value 1.02 | locus YCR088W, strain abp1, stronger effect = lower value 1.04 | locus YDL005C, strain med2, stronger effect = lower value 1.03 | locus YDL035C, strain GPR1, stronger effect = lower value 1 | locus YDL040C, strain nat1, stronger effect = lower value 1.02 | locus YDL074C, strain BRE1, stronger effect = lower value 0.988 | locus YDL101C, strain DUN1, stronger effect = lower value 0.989 | locus YDL185W, strain tfp1, stronger effect = lower value 0.955 | locus YDL192W, strain arf1, stronger effect = lower value 0.987 | locus YDR001C, strain nth1, stronger effect = lower value 1.04 | locus YDR069C, strain doa4, stronger effect = lower value 1.06 | locus YDR101C, strain arx1, stronger effect = lower value 0.975 | locus YDR137W, strain rgp1, stronger effect = lower value 1.07 | locus YDR150W, strain NUM1, stronger effect = lower value 1.01 | locus YDR159W, strain sac3, stronger effect = lower value 1.07 | locus YDR162C, strain NBP2, stronger effect = lower value 0.989 | locus YDR195W, strain ref2 1.05 | locus YDR297W, strain sur2, stronger effect = lower value 1.03 | locus YDR318W, strain mcm21, stronger effect = lower value 0.986 | locus YDR334W, strain swr1, stronger effect = lower value 1.04 | locus YDR335W, strain msn5, stronger effect = lower value 1.02 | locus YDR388W, stronger effect = lower value 0.99 | locus YDR392W, strain spt3, stronger effect = lower value 1 | locus YDR502C, strain sam2, stronger effect = lower value 0.989 | locus YEL003W, strain gim4, stronger effect = lower value 1.03 | locus YEL037C, strain rad23, stronger effect = lower value 1.03 | locus YEL061C, strain CIN8 (second series), stronger effect = lower value 1.04 | locus YEL061C, strain CIN8, stronger effect = lower value 0.993 | locus YER015W, strain faa2, stronger effect = lower value 1.02 | locus YER016W, strain bim1, stronger effect = lower value 1.03 | locus YER110C, stronger effect = lower value 0.966 | locus YER111C, strain swi4, stronger effect = lower value 1.05 | locus YER155C, strain BEM2 (second series), stronger effect = lower value 1.05 | locus YER155C, strain BEM2, stronger effect = lower value 1 | locus YER167W, strain BCK2, stronger effect = lower value 1.01 | locus YFR010W, strain ubp6, stronger effect = lower value 1.05 | locus YGL078C, strain dbp3, stronger effect = lower value 0.983 | locus YGL086W, strain mad1, stronger effect = lower value 0.975 | locus YGL167C, strain pmr1, stronger effect = lower value 1.02 | locus YGL173C, strain kem1, stronger effect = lower value 1.05 | locus YGL227W, strain vid30, stronger effect = lower value 1.04 | locus YGL240W, strain doc1, stronger effect = lower value 1.04 | locus YGL248W, strain PDE1, stronger effect = lower value 1.01 | locus YGL253W, strain hxk2, stronger effect = lower value 0.946 | locus YGR078C, strain PAC10, stronger effect = lower value 1 | locus YGR135W, strain pre9, stronger effect = lower value 1 | locus YGR252W, strain gcn5, stronger effect = lower value 1.06 | locus YHR013C, strain ard1, stronger effect = lower value 1.03 | locus YHR027C, strain rpn1, stronger effect = lower value 1.03 | locus YHR030C, strain SLT2, stronger effect = lower value 0.99 and 1.02 | locus YHR079C, strain IRE1 (second series), stronger effect = lower value 0.965 | locus YHR079C, strain IRE1, stronger effect = lower value 1.03 | locus YHR094C, strain hxt1, stronger effect = lower value 0.988 | locus YHR129C, strain ARP1, stronger effect = lower value 0.996 | locus YHR142W, strain chs7, stronger effect = lower value 1.01 | locus YHR200W, strain rpn10, stronger effect = lower value 0.997 | locus YIL066C, strain RNR3, stronger effect = lower value 1.02 | locus YIL073C, strain SPO22, stronger effect = lower value 0.924 | locus YIL125W, strain kgd1, stronger effect = lower value 0.985 | locus YIR030C, strain dcg1, stronger effect = lower value 0.983 | locus YJL092W, strain hpr5, stronger effect = lower value 1.04 | locus YJL095W, strain BCK1 (second series), stronger effect = lower value 1.03 | locus YJL095W, strain BCK1, stronger effect = lower value 0.975 and 1.02 | locus YJL115W, strain asf1, stronger effect = lower value 1.05 | locus YJL129C, strain trk1, stronger effect = lower value 1.02 | locus YJL134W, strain LCB3, stronger effect = lower value 1.01 | locus YJL154C, strain vps35, stronger effect = lower value 1.04 | locus YJL164C, strain tpk1, stronger effect = lower value 1.01 | locus YJL166W, strain qcr8, stronger effect = lower value 1.04 | locus YJL168C, strain set2, stronger effect = lower value 0.985 | locus YJL187C, strain SWE1 (second series), stronger effect = lower value 0.987 | locus YJL187C, strain SWE1, stronger effect = lower value 1.02 | locus YJR043C, strain POL32, stronger effect = lower value 1.04
